{"source": "PubChem BioAssay (NCI)", "note": "The panel holds about 83,000 compounds, 20% with a hit somewhere; the sample as a whole holds those more often.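 Cell lines were cultured in 96-well plates, exposed to a single compound concentration, and assessed for percent growth 48 hours later.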 Calls of active or inactive are those of the source.", "data": [{"test_system": "HCC-2998 colon", "test": "NCI-60 one-dose screen, 48 h (100 = growth as untreated, 0 = no growth, -100 = all killed)", "conditions": "10 µM unless noted", "procedure": "Growth inhibition of the HCC-2998 human tumor cell line is measured as a screen for anti-cancer activity. Cells are grown in 96 well plates and exposed to the test compound for 48 hours. Compounds are tested at a single concentration, which is 10^-5 M for most compounds. The reported endpoint is percent growth (GI% or GIPRCNT), where numbers from 0 - 100% represent growth inhibition, and numbers from -100% - 0 represent cell death. For example, a value of 40 represents 60% growth inhibition. A value of 0 means no net growth occurred over the course of the experiment. A value of -40 indicates 40% of cells at the beginning of the experiment died by the end of the experiment. A value of -100 means all cells are dead at the end of the experiment.\nNCI-60 Human Tumor Cell Lines Screen was performed using the standard one-dose NCI protocol, which is described in more detail at https://dtp.cancer.gov/discovery_development/nci-60/default.htm.\nCompounds with GIPRCNT values below 10 were considered active. Activity score was based on GIPRCNT using the following formula: […]\nScore is 0 for GIPRCNT values of 100 or above, 50 for GIPRCNT values of 0, and 100 for GIPRCNT values of -100.", "values": [{"smiles": "O=C(Cc1ccc([N+](=O)[O-])cc1)Oc1ccccc1", "growth": "106% (inactive)"}, {"smiles": "Clc1cc(Cl)cc(-c2cnc3nonc3n2)c1", "growth": "97.5% (inactive)"}, {"smiles": "O=c1nc(-c2ccccc2)c2cc(-c3ccc(N4CCOCC4)cc3)ccc2[nH]1", "growth": "98% (inactive)"}, {"smiles": "COc1ccc(NC(=O)Cn2c(=O)sc3c(-c4ccc(Cl)cc4)cc(-c4ccc(Cl)cc4)nc32)cc1", "growth": "104% (inactive)"}, {"smiles": "C=CC(=O)N1CN(C(=O)C=C)CN(C(=O)C=C)C1", "growth": "101% (inactive)"}, {"smiles": "CC(C)c1cccc(C#N)c1", "growth": "102% (inactive)"}, {"smiles": "C=C(C)[C@@H]1CC[C@]2(C(=O)NS(=O)(=O)c3ccccc3)CC[C@]3(C)[C@H](CC[C@@H]4[C@@]5(C)CC[C@H](OC(=O)NS(=O)(=O)c6ccccc6)C(C)(C)[C@@H]5CC[C@]43C)[C@@H]12", "growth": "-8.69% (active)"}, {"smiles": "Cc1ccc(OC2=C(C#N)C(=N)N3C(=NN2)Sc2c(C)ccc(C)c23)cc1", "growth": "106% (inactive)"}, {"smiles": "COc1cc(/C=C\\c2cc(/C=C\\c3ccc(O)c(OC)c3)n(C(=O)Nc3ccc(C(F)(F)F)cc3)n2)ccc1O", "growth": "103% (inactive)"}, {"smiles": "Cc1ccccc1C1CC(=O)c2ccccc2C1C", "note": "(stereo not given)", "growth": "104% (inactive)"}, {"smiles": "CC(C)N(C(=S)SSC(=S)N(C(C)C)C(C)C)C(C)C", "growth": "113% (inactive)"}, {"smiles": "CCCCCCCC/C=C/CCCCCCCC1=NC(C)(C)CN1c1ccccc1", "growth": "103% (inactive)"}, {"smiles": "C=C1C(=O)O[C@H]2[C@H]1CC/C(COC(=O)N[C@@H](Cc1c[nH]c3ccccc13)C(=O)OC)=C\\CC[C@@]1(C)O[C@@H]21", "growth": "82.4% (inactive)"}, {"smiles": "CS(=O)(=O)c1ccc(C(=O)N/N=C/c2ccccc2Cl)cc1", "growth": "95.8% (inactive)"}, {"smiles": "Cc1c(C(=O)Nc2ccccc2F)sc2c(=O)[nH]cnc12", "growth": "93.2% (inactive)"}, {"smiles": "COC(=O)C(Br)(C(=O)OC)C(Br)C(Br)C(Br)c1ccccc1", "note": "(stereo not given)", "growth": "98.4% (inactive)"}, {"smiles": "CCOC(=O)C1=C(C)NC(=S)NC1c1ccccc1", "note": "(stereo not given)", "growth": "110% (inactive)"}, {"smiles": "CN1C(=O)NC(Cc2c[nH]c3c(Cl)cccc23)C1=O", "note": "(stereo not given)", "growth": "97.5% (inactive)"}, {"smiles": "COc1cccc(N2CCN(c3ncnc4cc[nH]c34)CC2)c1", "growth": "62.7% (inactive)"}, {"smiles": "O=C(c1ccccc1)C(CCc1ccccn1)CCc1ccccn1", "growth": "96.5% (inactive)"}, {"smiles": "CCCCCCCCCCCCCCCCCC(=O)[O][Sn]([CH2]CCC)([CH2]CCC)[CH2]CCC", "growth": "-99.1% (active)"}, {"smiles": "CCOC(=O)C#Cc1c(C(=O)OCC)nnn1[C@@H]1O[C@H](COC(C)=O)[C@@H](OC(C)=O)[C@H]1OC(C)=O", "growth": "105% (inactive)"}, {"smiles": "CC(C)(C)c1ccc(C(=O)Nc2sc3cc(O)ccc3c2C(N)=O)cc1", "growth": "88.2% (inactive)"}, {"smiles": "c1ccc2c(N=NSc3ncnc4nc[nH]c34)c3ccccc3nc2c1", "growth": "6.89% (active)"}, {"smiles": "CC(C)CCSc1nc(-c2ccc(F)cc2)c(C#N)c(N2CCN(C)CC2)n1", "growth": "97.2% (inactive)"}, {"smiles": "CC(C)CC1NC(=O)C(CC(C)C)N(CO)C1=O", "note": "(stereo not given)", "growth": "102% (inactive)"}, {"smiles": "O=c1c2cc(Br)cc(Br)c2nc(-c2ccc(Cl)cc2)n1/N=C\\c1ccccc1F", "growth": "85.4% (inactive)"}, {"smiles": "COc1ccc(-c2cc(-c3cc4ccccc4oc3=O)n(-c3ccccc3)n2)cc1", "growth": "103% (inactive)"}, {"smiles": "Cc1cc(Nc2c3ccccc3nc3ccccc23)ccc1NS(C)(=O)=O", "growth": "50.8% (inactive)"}, {"smiles": "O=C(N/N=C\\c1cc(Br)ccc1O)c1ccncc1", "growth": "42.7% (inactive)"}, {"smiles": "COc1ccc2nc3ccccc3c(NCc3ccc(C)cc3)c2c1", "growth": "-57.9% (active)"}, {"smiles": "CCN1C(=O)N(CC)C2C1NC(=O)N2/N=C/C=C/c1ccccc1", "note": "(stereo not given)", "growth": "64.2% (inactive)"}, {"smiles": "O=C(CCl)N1c2ccccc2Oc2ccc3ccccc3c21", "growth": "103% (inactive)"}, {"smiles": "CC(CN1CCN(CC(C)Nc2ccnc3cc(Cl)ccc23)CC1)Nc1ccnc2cc(Cl)ccc12", "note": "(stereo not given)", "growth": "-5.03% (active)"}, {"smiles": "O=C(/C=C/c1ccco1)c1ccccc1O", "growth": "84.4% (inactive)"}, {"smiles": "CN1C2CCC1/C(=C\\c1ccc(Cl)cc1)C(=O)/C2=C/c1ccc(Cl)cc1", "growth": "112% (inactive)"}, {"smiles": "NC(=S)N1N=C(c2ccc(Cl)cc2)CC1c1cc2ccccc2[nH]c1=O", "note": "(stereo not given)", "growth": "111% (inactive)"}, {"smiles": "OC(CCCCCCCCC(O)CN1CCc2ccccc2C1)CN1CCc2ccccc2C1", "note": "(stereo not given)", "growth": "102% (inactive)"}, {"smiles": "COc1ccc(C(=O)N2N=C(c3ccc(F)cc3)CC2c2cn(-c3ccccc3)nc2-c2ccccc2)cc1", "note": "(stereo not given)", "growth": "85.7% (inactive)"}, {"smiles": "CCOC(=O)c1cc(C(=O)OCC)c(C)nc1C", "growth": "103% (inactive)"}]}]}
